Test results published in PubChem BioAssay (Tox21).
Where “and” joins values, the source holds several entries; their conditions need not be identical. Equal entries are not always repeated. Records with an inconclusive call do not appear. The source holds several records for some structures; these can differ, active in one and inactive in another. Calls of active or inactive are those of the source. Unless noted, calls come from the whole dose curve; as a rule, active = well fitted curve in the direction sought with a large enough effect in the repeat runs; inconclusive = weak or mixed curves; inactive = no such curve, though single readings can be large; an effect the other way counts as inactive or inconclusive.

Key:
[1] = qHTS assay to identify small molecule agonists of the estrogen receptor alpha (ER-alpha) signaling pathway in the presence of an antagonist - cell viability counter screen (AID 1259386);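 note: cells exposed to compounds for 22 h at 37 °C before the viability read; nearly all actives have a fitted effect of over 30% in size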; note: potency is the fitted concentration of half-maximal effect
In short: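 Steps: 5-day stripped-FBS culture; seed and incubate 24hr; add ICI-182,780 (10.0nM final); pin 15-point compound titration; incubate 22hr at 37C; add CellTiter-Fluor at 21hr; read fluorescence.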

[2] = target: Progesterone receptor (Homo sapiens) (UniProt P06401); experiment: qHTS assay to identify small molecule antagonists of the progesterone receptor (PR) signaling pathway (AID 1346795; active = well fitted inhibition curve with a large enough effect in the signal ratio in the repeat runs, not every such curve was filed as active; the % refers to the signal ratio; note: potency is the fitted concentration of half-maximal effect)
In short: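 Beta-lactamase reporter, HEK293T PR-UAS-bla line; 2% charcoal-stripped FBS; 6 hr pre-incubation, 37C/5% CO2. Compound + R5020 1 nM final, 16 hr. LiveBLAzer B/G FRET substrate, 2 hr RT; fluorescence intensity read.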

[3] = qHTS assay to identify small molecule agonists of the TGF-beta/Smad signaling pathway (AID 1346859; active = well fitted activation curve with a large enough effect in the signal ratio in the repeat runs, not every such curve was filed as active; the % refers to the signal ratio; note: series mostly up to about 77 µM; % is set by controls: 0 for no effect and ±100 for the full control effect)
In short: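 Read-out: fluorescence at 460 and 530 nm (405 nm excitation) after a 2 hr room-temperature incubation with beta-lactamase FRET substrate. SBE-bla HEK 293T cells had been treated with test compounds for 5 hr at 37 C.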

[4] = target: Thyrotropin-releasing hormone receptor (Homo sapiens) (UniProt P34981); experiment: qHTS assay to identify small molecule antagonists of the thyrotropin-releasing hormone receptor (TRHR) signaling pathway (AID 1346877; active = well fitted inhibition curve with a large enough effect in the repeat runs, not every such curve was filed as active; note: potency is the fitted concentration of half-maximal effect)
In short: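 Human TRHR in HEK293 cells; inhibition of the intracellular calcium rise triggered by 1 nM TRH was followed by fluorescence over 3 min. Compounds were run at 15 concentrations, three replicates each.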

[5] = target: Thyrotropin-releasing hormone receptor (Homo sapiens) (UniProt P34981); experiment: qHTS assay to identify small molecule agonists of the thyrotropin-releasing hormone receptor (TRHR) signaling pathway (AID 1346891; calls by dose curve; note: potency is the fitted concentration of half-maximal effect;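 for activation: HEK293 cells expressing TRHR with calcium dye readout; series mostly up to about 58 µM; % is set by controls: 0 for no effect and ±100 for the full control effect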)
In short: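 HEK293/TRHR cells, 1500 per well, 18 h 37 °C; Ca dye 2 h 37 °C; pin-tool compound addition (agonist mode); kinetic fluorescence 3 min, 1 s reads; 15 concentrations, triplicate.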

[6] = Human pregnane X receptor (PXR) small molecule agonists, qHTS cell viability counter screen (AID 1346977); note: nearly all actives have a fitted effect of over 50% in size; note: potency is the fitted concentration of half-maximal effect
In short: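 Fluorescence read-out (CellTiter-Fluor) of viability in PXR-Luc HepG2 cells, multiplexed with the luciferase agonist read. Compounds in DMSO added after 5hr plating; 24hr total exposure at 37C, 5% CO2.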

[7] = Caspase-3/7 induction in HepG2 cells by small molecules, qHTS assay (AID 1346978); note: nearly all actives have a fitted effect of over 15% in size; note: potency is the fitted concentration of half-maximal effect; for caspase activation: % is set by controls: 0 for no effect and ±100 for the full control effect
In short: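 Wild-type HepG2 cells, 2,000/well, settled 5 hr at 37 C and 5% CO2, then compound-treated for 17 hr; caspase-3/7 activity read by luminescent Caspase-Glo 3/7 after 30 min at room temperature.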

[8] = Caspase-3/7 induction in CHO-K1 cells by small molecules, qHTS cell viability counter screen (AID 1346979); note: potency is the fitted concentration of half-maximal effect; nearly all actives have a fitted effect of over 35% in size
In short: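 CHO-K1 wt, 1,500 cells/well; 5hr pre-incubation 37C/5% CO2; compound pin transfer (DMSO); 16hr exposure; CellTiter-Fluor added, 1hr, fluorescence read.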

[9] = Caspase-3/7 induction in CHO-K1 cells by small molecules, qHTS assay (AID 1346980); note: % is set by controls: 0 for no effect and ±100 for the full control effect; nearly all actives have a fitted effect of over 15% in size
In short: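 Wild-type CHO-K1 cells exposed to compounds for 17hr at 37 C, 5% CO2. Caspase-3/7 activity then measured by Caspase-Glo 3/7 luminescence after 30min at room temperature.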

[10] = Caspase-3/7 induction in HepG2 cells by small molecules, qHTS cell viability counter screen (AID 1346981); note: nearly all actives have a fitted effect of over 30% in size; note: potency is the fitted concentration of half-maximal effect
In short: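 The parent HepG2 line is plated at 2,000 cells per well and rested 5 hr before compound pinning from DMSO stocks. Following a 16-hr treatment at 37 C, a fluorogenic live-cell substrate (CellTiter-Fluor) reports viability after 1 hr.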

[11] = target: Nuclear receptor subfamily 1 group I member 2 (Homo sapiens) (UniProt O75469); experiment: Human pregnane X receptor (PXR) small molecule agonists, qHTS assay (AID 1346982); note: potency is the fitted concentration of half-maximal effect; nearly all actives have a fitted effect of over 35% in size
In short: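 After plating in 5% charcoal-stripped FBS and a 5 hr rest, PXR-Luc HepG2 cells received compounds in DMSO. Following 24 hr at 37 C, ONE-Glo was added and light output read.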

[12] = target: Acetylcholinesterase (Homo sapiens) (UniProt P22303); experiment: Acetylcholinesterase (AChE) small molecule antagonists: colormetric cell-based qHTS assay (AID 1347395; calls by dose curve; note: nearly all actives have a fitted effect of over 30% in size; note: potency is the fitted concentration of half-maximal effect)
In short: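 SH-SY5Y cells; cpd 30 min 37 C; + DTNB/acetylthiocholine, 90 min 37 C; colorimetric thiocholine read; qHTS.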

[13] = target: Progesterone receptor (Homo sapiens) (UniProt P06401); experiment: qHTS assay to identify small molecule agonists of the progesterone receptor (PR) signaling pathway (AID 1346784; calls by dose curve; note: % is set by controls: 0 for no effect and ±100 for the full control effect; nearly all actives have a fitted effect of over 30% in size)
In short: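 HEK 293T PR-UAS-bla reporter cells, 2% charcoal-stripped FBS; 6 hr settle at 37C/5% CO2, compound (DMSO) 16 hr, LiveBLAzer B/G FRET substrate 2 hr RT, fluorescence intensity read.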

[14] = qHTS assay to identify small molecule agonists of the TGF-beta/Smad signaling pathway - cell viability counter screen (AID 1346829); note: nearly all actives have a fitted effect of over 45% in size; note: potency is the fitted concentration of half-maximal effect
In short: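 After overnight seating at 37 C and 5% CO2, reporter cells got compounds for 5 hr and FRET substrate for 2 hr; cell viability then came from CellTiter-Glo luminescence.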

[15] = qHTS assay to identify small molecule antagonists of the progesterone receptor (PR) signaling pathway - cell viability counter screen (AID 1346798); note: potency is the fitted concentration of half-maximal effect; nearly all actives have a fitted effect of over 50% in size
In short: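 Luminescence readout (CellTiter-Glo, 30 min, RT) of viability in PR-UAS-bla HEK293T cells exposed to compound and R5020 agonist for 16 hr at 37C, 5% CO2; run in the same wells as the beta-lactamase reporter read.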

[16] = qHTS assay to identify small molecule agonists of the progesterone receptor (PR) signaling pathway - cell viability counter screen (AID 1346799; calls by dose curve; note: nearly all actives have a fitted effect of over 45% in size; note: potency is the fitted concentration of half-maximal effect)
In short: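 HEK293T PR-UAS-bla, 3,000 cells/well, 2% charcoal-stripped FBS; 6 h settle, compound 16 h at 37C/5% CO2; LiveBLAzer 2 h RT, then CellTiter-Glo 30 min RT, luminescence read.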

[17] = qHTS assay to identify small molecule antagonists of the TGF-beta/Smad signaling pathway - cell viability counter screen (AID 1346824); note: nearly all actives have a fitted effect of over 50% in size; note: potency is the fitted concentration of half-maximal effect
In short: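 SBE-bla HEK 293T cells, incubated overnight, then compound plus 0.25 ng/mL TGF-beta1 (stock added) for 5 hr at 37 C. Viability was read in the same wells by CellTiter-Glo luminescence after 30 min at room temperature.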

[18] = target: Nuclear receptor subfamily 1 group I member 2 (Homo sapiens) (UniProt O75469); experiment: CYP3A4 induction through human pregnane X receptor (PXR) by small molecules, qHTS assay (AID 1346984); note: % is set by controls: 0 for no effect and ±100 for the full control effect; nearly all actives have a fitted effect of over 40% in size
In short: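 Human PXR activation is tracked via CYP3A4 promoter-luciferase in DPX-2 (HepG2) cells. Compounds treat cells for 24hr at 37C, and luminescence is read after One-Glo.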

[19] = target: Nuclear receptor subfamily 1 group I member 2 (Homo sapiens) (UniProt O75469); experiment: Human pregnane X receptor (PXR) activation by small molecules, qHTS assay (AID 1346985); note: nearly all actives have a fitted effect of over 40% in size; note: potency is the fitted concentration of half-maximal effect; for activation: % is set by controls: 0 for no effect and ±100 for the full control effect
In short: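 DPX-2 cells (HepG2 co-transfected with a PXR response element and a CYP3A4-promoter luciferase construct) were seeded at 2,000 per well, rested 5 hr at 37C, then exposed to DMSO-dissolved compounds for 24 hr. Activation was read as luciferase luminescence.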

[20] = target: Nuclear receptor subfamily 1 group I member 2 (Rattus norvegicus) (UniProt Q9R1A7); experiment: Rat pregnane X receptor (rPXR) activation by small molecules, qHTS assay (AID 1346983); settings: rPXR luciferase reporter cells, One-Glo luminescence, 24 h; max activation: stronger effect = higher value; note: % is set by controls: 0 for no effect and ±100 for the full control effect; nearly all actives have a fitted effect of over 20% in size
In short: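 Cell-based rPXR activation assay: rPXR cells, 2,000 per well, rested 5hr at 37 C, then exposed to compounds in DMSO for 24 hr at 37 C. Luciferase activity read by One-Glo luminescence after 30 min at room temperature.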

Sequence of Thyrotropin-releasing hormone receptor (Homo sapiens) (P34981 whole entry, looked up): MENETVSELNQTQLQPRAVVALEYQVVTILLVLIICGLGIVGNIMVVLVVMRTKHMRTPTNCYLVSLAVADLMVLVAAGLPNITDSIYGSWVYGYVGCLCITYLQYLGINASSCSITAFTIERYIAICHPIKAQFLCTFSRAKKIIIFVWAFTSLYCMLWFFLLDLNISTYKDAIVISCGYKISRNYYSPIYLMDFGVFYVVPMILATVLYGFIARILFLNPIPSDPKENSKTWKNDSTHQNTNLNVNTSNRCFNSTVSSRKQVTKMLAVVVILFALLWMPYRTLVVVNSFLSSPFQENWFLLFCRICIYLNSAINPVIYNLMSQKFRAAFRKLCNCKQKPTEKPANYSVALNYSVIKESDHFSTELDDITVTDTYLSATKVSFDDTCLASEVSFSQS
Sequence of Acetylcholinesterase (Homo sapiens) (P22303 whole entry, looked up): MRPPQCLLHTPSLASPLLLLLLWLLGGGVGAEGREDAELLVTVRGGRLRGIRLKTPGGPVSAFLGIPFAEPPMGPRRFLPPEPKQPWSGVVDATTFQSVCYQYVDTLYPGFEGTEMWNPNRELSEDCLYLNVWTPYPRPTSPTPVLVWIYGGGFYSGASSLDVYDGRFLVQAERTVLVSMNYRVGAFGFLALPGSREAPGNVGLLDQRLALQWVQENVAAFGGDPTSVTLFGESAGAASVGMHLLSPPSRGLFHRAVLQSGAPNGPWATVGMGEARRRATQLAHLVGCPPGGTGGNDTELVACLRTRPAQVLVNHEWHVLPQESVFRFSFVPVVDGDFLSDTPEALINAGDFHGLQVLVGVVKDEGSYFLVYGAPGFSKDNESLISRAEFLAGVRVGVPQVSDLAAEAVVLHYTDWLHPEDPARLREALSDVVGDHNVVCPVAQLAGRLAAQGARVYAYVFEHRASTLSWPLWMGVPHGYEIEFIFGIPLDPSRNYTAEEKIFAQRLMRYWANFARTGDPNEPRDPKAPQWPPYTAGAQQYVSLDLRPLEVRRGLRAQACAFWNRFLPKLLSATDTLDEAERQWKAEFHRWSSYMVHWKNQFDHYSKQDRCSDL
Sequence of Nuclear receptor subfamily 1 group I member 2 (Homo sapiens) (O75469 whole entry, looked up): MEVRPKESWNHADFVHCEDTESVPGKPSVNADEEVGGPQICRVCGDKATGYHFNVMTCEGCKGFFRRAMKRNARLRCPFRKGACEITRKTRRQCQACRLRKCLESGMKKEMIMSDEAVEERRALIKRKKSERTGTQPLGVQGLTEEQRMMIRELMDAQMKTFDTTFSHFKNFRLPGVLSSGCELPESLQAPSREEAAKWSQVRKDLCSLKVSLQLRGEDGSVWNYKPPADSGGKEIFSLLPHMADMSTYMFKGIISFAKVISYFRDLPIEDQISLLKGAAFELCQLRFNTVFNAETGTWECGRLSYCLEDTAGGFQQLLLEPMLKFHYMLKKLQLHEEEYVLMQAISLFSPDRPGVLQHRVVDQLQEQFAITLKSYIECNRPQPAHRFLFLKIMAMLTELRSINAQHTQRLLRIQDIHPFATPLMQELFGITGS
Sequence of Progesterone receptor (Homo sapiens) (P06401 whole entry, looked up): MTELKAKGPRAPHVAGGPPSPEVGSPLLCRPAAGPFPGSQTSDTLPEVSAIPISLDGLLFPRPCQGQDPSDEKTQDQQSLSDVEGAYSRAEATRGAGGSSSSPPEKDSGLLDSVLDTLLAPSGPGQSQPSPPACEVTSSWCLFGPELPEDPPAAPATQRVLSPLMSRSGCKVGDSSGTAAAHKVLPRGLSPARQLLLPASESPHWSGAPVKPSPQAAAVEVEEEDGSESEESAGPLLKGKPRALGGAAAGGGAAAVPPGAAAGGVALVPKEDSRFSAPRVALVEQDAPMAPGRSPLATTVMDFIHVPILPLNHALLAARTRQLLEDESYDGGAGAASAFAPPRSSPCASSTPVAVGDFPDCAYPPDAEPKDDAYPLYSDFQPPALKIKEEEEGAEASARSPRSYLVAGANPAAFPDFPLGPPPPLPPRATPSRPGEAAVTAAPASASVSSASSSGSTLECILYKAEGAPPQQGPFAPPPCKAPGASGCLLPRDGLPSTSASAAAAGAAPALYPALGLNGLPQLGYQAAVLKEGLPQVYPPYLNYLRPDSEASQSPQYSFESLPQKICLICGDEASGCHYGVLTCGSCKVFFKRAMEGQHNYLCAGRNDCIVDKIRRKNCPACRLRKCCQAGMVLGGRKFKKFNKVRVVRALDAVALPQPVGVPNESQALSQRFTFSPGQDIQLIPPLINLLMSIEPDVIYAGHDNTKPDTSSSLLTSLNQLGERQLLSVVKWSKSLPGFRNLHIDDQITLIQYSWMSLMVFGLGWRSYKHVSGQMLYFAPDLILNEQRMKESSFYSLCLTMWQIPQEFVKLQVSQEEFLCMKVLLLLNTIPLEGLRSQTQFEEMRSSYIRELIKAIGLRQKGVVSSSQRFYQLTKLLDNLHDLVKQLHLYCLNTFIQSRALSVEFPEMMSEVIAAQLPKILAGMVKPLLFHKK
Sequence of Nuclear receptor subfamily 1 group I member 2 (Rattus norvegicus) (Q9R1A7 whole entry, looked up): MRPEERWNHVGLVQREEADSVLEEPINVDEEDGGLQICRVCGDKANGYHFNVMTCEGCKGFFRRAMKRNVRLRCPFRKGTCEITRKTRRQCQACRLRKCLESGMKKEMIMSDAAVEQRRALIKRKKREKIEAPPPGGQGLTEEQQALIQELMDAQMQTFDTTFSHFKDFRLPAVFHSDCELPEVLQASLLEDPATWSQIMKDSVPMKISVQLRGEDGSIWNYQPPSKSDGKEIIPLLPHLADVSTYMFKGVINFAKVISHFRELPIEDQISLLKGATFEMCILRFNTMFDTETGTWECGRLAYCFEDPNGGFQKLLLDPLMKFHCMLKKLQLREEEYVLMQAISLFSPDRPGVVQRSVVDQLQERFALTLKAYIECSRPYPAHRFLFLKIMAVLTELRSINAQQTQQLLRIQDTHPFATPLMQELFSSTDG

## CC(C)CC(C)Nc1ccc(Nc2ccccc2)cc1 (stereo not drawn)
[1]
  Potency: 60.1 µM (active)
[2]
  Potency: 47.7 µM (active)
[3]
  outcome: inactive
[4]
  Potency: inactive
[5]
  Potency: inactive
[6]
  Potency: 53.5 µM (active)
[7]
  Potency: inactive
[8]
  Potency: 60.1 µM (active)
[9]
  Potency: inactive
[10]
  Potency: 67.4 µM (active)
[11]
  Potency: 12 µM (active)
[12]
  Potency: inactive

## CC(C)[C@H](C(=O)OC(C#N)c1cccc(Oc2ccccc2)c1)c1ccc(OC(F)F)cc1 (stereo partly drawn)
[1]
  Potency: inactive
[13]
  Potency: inactive
[14]
  Potency: inactive
[3]
  outcome: inactive
[4]
  Potency: inactive
[5]
  Potency: inactive
[6]
  Potency: inactive
[7]
  Potency: inactive
[9]
  Potency: inactive
[10]
  Potency: inactive
[11]
  Potency: 9.69 µM (active)
[12]
  Potency: inactive

## CN(C)C(=S)S
[1]
  Potency: inactive
[15]
  Potency: 15.7 µM (active) and 17.2 µM (active)
[16]
  Potency: inactive and 13.7 µM (active)
[17]
  Potency: inactive
[14]
  Potency: inactive
[3]
  outcome: inactive
[6]
  Potency: 15.8 µM (active) and 12.1 µM (active) and 15.4 µM (active)
[7]
  Potency: 19.7 µM (active) and 17.2 µM (active)
[8]
  Potency: 8.81 µM (active) and 857 nM (active) and 12.2 µM (active)
[9]
  Potency: inactive
[10]
  Potency: inactive

## Clc1ccc(CCC(Cn2ccnc2)Sc2c(Cl)cccc2Cl)cc1 (stereo not drawn)
[1]
  Potency: inactive
[15]
  Potency: 11.9 µM (active)
[16]
  Potency: 21.1 µM (active)
[17]
  Potency: inactive
[14]
  Potency: inactive
[7]
  Potency: inactive
[8]
  Potency: 11.9 µM (active)
[9]
  Potency: inactive
[11]
  Potency: 4.22 µM (active)
[18]
  Potency: inactive
[19]
  Potency: 4.47 µM (active)
[12]
  Potency: inactive

## C[C@H]1CC[C@@H]2[C@@H](C)[C@H]3[C@H](C[C@H]4[C@@H]5CC=C6CC(O[C@@H]7O[C@H](CO)[C@H](O)[C@H](O[C@@H]8O[C@H](CO)[C@@H](O)[C@H](O)[C@H]8O)[C@H]7O[C@H]7O[C@@H](C)[C@H](O)[C@@H](O)[C@H]7O)CC[C@]6(C)[C@H]5CC[C@]34C)N2C1 (stereo partly drawn)
[1]
  Potency: 28.2 µM (active)
[15]
  Potency: 31.6 µM (active)
[16]
  Potency: 22.4 µM (active)
[17]
  Potency: 12.7 µM (active)
[14]
  Potency: 12.7 µM (active)
[4]
  Potency: 7.82 µM (active)
[5]
  Potency: 8.99 µM (active)
[7]
  Potency: inactive
[9]
  Potency: inactive
[10]
  Potency: 31.6 µM (active)
[20]
  max activation: -11.8% (inactive)
[18]
  Potency: inactive
[19]
  Potency: inactive
[12]
  Potency: 26 µM (active)

## CN(C)C(=S)[S-].CN(C)C(=S)[S-].[Cu+2]
[1]
  Potency: 13.2 µM (active)
[15]
  Potency: 1.18 µM (active)
[16]
  Potency: 1.49 µM (active)
[17]
  Potency: 4.23 µM (active)
[14]
  Potency: 9.46 µM (active)
[3]
  activation: -6.22% [at 15.8 µM] (inactive)
[6]
  Potency: 5.92 µM (active)
[7]
  caspase activation: -18.7% [at 19 µM] (inactive)
[8]
  Potency: 1.67 µM (active)
[9]
  caspase-3/7 activation: -5.91% [at 19 µM] (inactive)
[10]
  Potency: 7.45 µM (active)

## CCC(C)c1cc([N+](=O)[O-])cc([N+](=O)[O-])c1OC(=O)C=C(C)C (stereo not drawn)
[1]
  Potency: 54.5 µM (active)
[13]
  Potency: inactive
[17]
  Potency: inactive
[14]
  Potency: inactive
[4]
  Potency: inactive
[5]
  Potency: inactive
[6]
  Potency: 27.3 µM (active)
[7]
  Potency: inactive
[8]
  Potency: 43.3 µM (active)
[11]
  Potency: 61.1 µM (active)
[12]
  Potency: inactive

## Cc1cc(C(C)(C)c2cc(C)c(O)c(C)c2)cc(C)c1O
[1]
  Potency: inactive
[15]
  Potency: 41.8 µM (active)
[16]
  Potency: 59.1 µM (active)
[17]
  Potency: inactive
[5]
  Potency: inactive
[8]
  Potency: 59.1 µM (active)
[9]
  Potency: inactive
[10]
  Potency: 52.7 µM (active)
[11]
  Potency: 33.2 µM (active)
[12]
  Potency: inactive
